# Unmarked numbers belong to inactive results. How the calls were made is not given here.
# Target: Pantothenate synthetase (Mycobacterium tuberculosis (strain ATCC 25618 / H37Rv)) (UniProt P9WIL5)
# Test: Recombinant Mtb pantothenate synthetase (PanC) inhibitors, coupled enzyme, confirmatory (AID 375);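 further: 0% = full reaction with vehicle and 100% = no enzyme background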
# Details: coupled enzyme assay; at 10 µM, stronger effect = higher value
# Pantothenate synthetase (Mycobacterium tuberculosis (strain ATCC 25618 / H37Rv)), sequence (P9WIL5 whole entry, looked up): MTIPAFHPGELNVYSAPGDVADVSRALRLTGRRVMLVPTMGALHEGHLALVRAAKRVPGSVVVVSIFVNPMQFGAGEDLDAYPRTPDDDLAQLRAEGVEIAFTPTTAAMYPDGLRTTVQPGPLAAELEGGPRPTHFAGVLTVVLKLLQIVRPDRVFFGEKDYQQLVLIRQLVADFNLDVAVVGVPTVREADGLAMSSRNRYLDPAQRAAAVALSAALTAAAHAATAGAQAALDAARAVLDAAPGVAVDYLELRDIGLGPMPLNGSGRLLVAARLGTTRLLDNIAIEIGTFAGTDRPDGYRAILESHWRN
row,SMILES,inhibition [%]
1,Cc1cccc(N2CCN(Cc3c(C)n(C)n(-c4ccccc4)c3=O)CC2)c1C,0
2,CCOC(=O)C1CCCN(Cc2nc(N)nc(Nc3ccc(C)cc3)n2)C1 (stereo not given),0
3,COc1ccc(CCNC(=O)CSCc2n[nH]c(=O)[nH]2)cc1OC,0
4,c1ccc(-c2nnc(OCCN3CCOCC3)c3ccccc23)cc1,0
5,Cc1c(C(=O)NCc2ccccn2)oc2ccccc12,0
6,COc1ccc(C2/C(=C(/O)c3ccc(OC(C)C)cc3)C(=O)C(=O)N2CCCN2CCOCC2)cc1 (stereo not given),0
7,Cc1c(N(C)C)nc2ccccc2c1N,0
8,O=C(CCCN1CC=C(n2c(=O)[nH]c3ccccc32)CC1)c1ccc(F)cc1,0
9,COc1ccc(Br)cc1-c1noc(-c2ccccc2)n1,4
10,Cc1ccc(CCNC(=O)C2CCCN(S(=O)(=O)c3cnc[nH]3)C2)cc1 (stereo not given),2
11,O=C(CCCn1c(=O)c2sccc2n(Cc2ccc(F)cc2)c1=O)NCc1ccco1,1
12,O=C(c1ccc(Cl)cc1)C1CCN(C(=O)NC2CCCCC2)CC1,0
13,Cc1c(C(=O)Nc2nnc(C(F)(F)F)s2)oc2ccccc12,5
14,O=C(Nc1ncc(Cc2ccccc2)s1)C1CCCO1 (stereo not given),5
15,O=C1CC(Sc2nnc(-c3ccccc3)o2)C(=O)N1c1ccccc1 (stereo not given),0
16,COc1ccc(C2CC(c3cccc(C)c3)n3ncnc3N2)cc1 (stereo not given),0
17,Cc1cc(C)c2nc(N)sc2c1,0
18,c1ccc(CNC2=NCCC2)nc1,0
19,CC(C)CCn1c(NCCc2ccccc2)nc2c1c(=O)n(C)c(=O)n2C,0
20,Cc1cc(C)c(C)c(OCC(=O)NCC2CCCO2)c1 (stereo not given),0

row,SMILES,inhibition [%]
1,CCN1CCN(S(=O)(=O)c2ccc(S(=O)(=O)N(CC)Cc3ccccc3)cc2)CC1,7
2,CSc1nc(N2CCOCC2)c2c(c1C#N)CCCCC2,0
3,O=C(O)CCc1ccc(-c2ccc(Br)cc2)n1CC(=O)O,0
4,CN(Cc1nc(-c2ccncc2)no1)S(=O)(=O)c1ccc(Cl)cc1,0
5,COc1ccc(-c2ccc(=O)n(Cc3cc(=O)n4ccccc4n3)n2)cc1,0
6,CC(=O)N(c1ccc(N(C(C)=O)S(=O)(=O)c2cccs2)cc1)S(=O)(=O)c1cccs1,0
7,Cc1ccc2nc(C(F)(F)F)c(C#N)c(N)c2c1,7
8,O=C(COc1ccccc1)NCC(c1cccs1)N1CCOCC1 (stereo not given),4
9,O=C1CC(c2cccc(Cl)c2)CC(O)=C1C=NCCCO (stereo not given),9
10,COc1ccc(S(=O)(=O)n2ccnc2)c2cccnc12,4
11,CN(C)C(CN1C(=O)C2CC=CCC2C1=O)c1cn(C)c2ccccc12 (stereo not given),0
12,CCOC(=O)C(NC(=O)OC(C)C)(Nc1nccs1)C(F)(F)F (stereo not given),2
13,Cc1ccccc1-n1nnc2c(=O)oc3ccccc3c21,0
14,CCOC(=O)C1=C(O)C(=O)N(c2ccc(S(N)(=O)=O)cc2)C1c1ccccc1 (stereo not given),0
15,CCOC(=O)c1ccc2[nH]c(C)c(CN3CCN(C)CC3)c(=O)c2c1,0
16,COc1cccc(CC(=O)Nn2c(C)nc3ccccc3c2=O)c1,2
17,CCOC(=O)CSc1nnc(-c2ccc(NS(=O)(=O)c3ccc(C)cc3)cc2)o1,0
18,O=C(NCc1ccco1)c1cnc2n(c1=O)CCS2,0
19,O=C(CSc1nnc(SCc2ccc(Cl)cc2)s1)N1CCN(C(=O)c2ccco2)CC1,7
20,COc1ccc(C)cc1C(=O)CCC(=O)Nc1ccccc1N1CCOCC1,2

# From PubChem BioAssay
